Source: PubChem BioAssay (NCATS)
Inconclusive results are not listed. The source made the active and inactive calls. Calls follow the shape of the dose curve; as a rule, active = well fitted cell-killing curve with a large enough effect; inconclusive = small, poorly fitted or top-dose-only effect; inactive = flat fitted curve, though single readings scatter.

Test: qHTS of pediatric cancer cell lines to identify multiple opportunities for drug repurposing: Primary screen for control Hh wild type fibroblast cells (AID 1347106);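 also: a drop in luminescence marks cytotoxicity and a rise apparent proliferation; nearly all actives have a fitted effect of over 55% in size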
Details: Hh wild-type fibroblast viability, CellTiter-Glo luminescence, 48 h; series mostly up to 46 µM; activity change, negative = cytotoxic: at the top concentration
Text: Drug repurposing or repositioning has been offered as a strategy for drug development in oncology programs. This approach has special potential for childhood cancers and other rare or orphan diseases, where the expected return on new drug development has been a disincentive to pharmaceuticals.
In this project we exploit the poly-pharmacology of drugs to discover new indications via phenotypic screening of a panel of 19 well-characterized cell lines derived from solid tumors seen in children and adolescents. The goal is to identify approved drugs with previously unrecognized anticancer properties that has the potential to reveal new mechanisms and biological processes involved in carcinogenesis or drug resistance. We employed a titration-based paradigm (quantitative high-throughput screening or qHTS), where all compounds were tested at multiple concentrations for their effect on cell viability. Concentration-response curves (CRCs) were derived directly from the primary screen, and both potency and efficacy values were used to identify compounds with robust bioactivity profiles. We screened the NIH Chemical Genomics Center (NCGC) Pharmaceutical Collection (NPC) and Mechanism Interrogation Plate (MIPE) small molecule collections of approved and investigational compounds against these cell lines; and measured metabolically active cells after 48 hours of compound treatment as a proxy for cell viability.
Assay Submitter: Nathalia J. Martinez, National Center for Advancing Translational Sciences, National Institutes of Health, Rockville, MD, USA; email: natalia.martinez@nih.gov
[1] Shen, M et al. Quantitative high-throughput phenotypic screening of pediatric cancer cell lines identifies multiple opportunities for drug repurposing. Oncotarget 2017 Dec 19;9(4):4758-4772. PMID 29435139.
The cells were obtained from University of North Carolina (UNC), Pediatric Preclinical Testing Program (PPT), and Coriell Institute (CI).
qHTS cell viability assay:
Cells were assayed in growth media at a density of 500-1,000 cells/well. Five microliters of cells were dispensed into 1,536-well, white, solid-bottom, TC-treated plates (Greiner Bio One) using a multidrop dispenser and incubated at 37 degrees C, 5% CO2, under a humidified atmosphere for 5 hours. Twenty-three nanoliters of compounds and controls (neutral control DMSO or positive control bortezomib at final concentration of 2.3 µM) were subsequently transferred by Kalypsys pintool. For primary screens, the MIPE collection was tested at 11-point dilutions (final concentrations range from 0.78 nM to 46 µM) and the NPC collection at 8-point dilutions (final concentrations range from 0.59 nM to 46 µM). Compounds tested in follow-up screens were assayed at 11-point dilutions. Cells were incubated for 48 hours, followed by addition of 3 µL of CellTiter-Glo (Promega). After a 15 min incubation at room temperature, samples were analyzed for luminescence intensity using a ViewLux High-throughput CCD imager equipped with clear filters.
% is scaled to controls: 0 for no effect and ±100 for the full control effect.

Compound	activity change, negative = cytotoxic
O=C(O)c1[nH]n(-c2ccc(S(=O)(=O)O)cc2)c(=O)c1N=Nc1ccc(S(=O)(=O)O)cc1	4.31% (inactive)
CCCCCC1Nc2cc(C(F)(F)F)c(S(N)(=O)=O)cc2S(=O)(=O)N1 (stereo not given)	2.55% (inactive)
CCc1cc(S(=O)(=O)O)c2cc(C(C)C)cccc1-2	-2.78% (inactive)
CCC[C@H](N[C@@H](C)C(=O)N1[C@H](C(=O)O)C[C@@H]2CCCC[C@@H]21)C(=O)OCC	-5.02% (inactive)
C1=CC2C3C=CC(C3)C2C1 (stereo not given)	1.83% [at 92.7 µM] (inactive)
CCCCC(O)/C=C(C)/C=C/C=C/C(=O)N1CCCC1=O (stereo not given)	17.9% (inactive)
Nc1cc(C(F)(F)F)ccc1S	12.3% (inactive)
CNC(=O)c1c(I)c(NC(C)=O)c(I)c(C(=O)O)c1I	6.77% (inactive)
COCCOCC(OC)OC	-0.198% (inactive)
CN(C)CCCOC1(Cc2ccccc2)CCCCCC1	9.76% (inactive)
CCCCC/C=C\C/C=C\CCCCCCCC(=O)NC(C)c1ccccc1 (stereo not given)	2.7% (inactive)
NC(=O)COCCN1CCN(C(c2ccccc2)c2ccc(Cl)cc2)CC1 (stereo not given)	2.85% (inactive)
Nc1cccc2c(N)cccc12	-12.4% [at 92.7 µM] (inactive)
NCC[C@H](O)C(=O)N[C@@H]1C[C@H](N)[C@@H](O[C@H]2O[C@H](CN)[C@@H](O)[C@H](O)[C@@H]2O)[C@H](O)[C@@H]1O[C@H]1O[C@H](CO)[C@@H](O)[C@H](N)[C@@H]1O	-6.47% [at 0.597 µM] (inactive)
Cc1nc2n(c(=O)c1CCN1CCC(C(=O)c3ccc(F)cc3)CC1)CCS2	4.43% (inactive)
Cc1cccc(C)c1NC(=O)c1ccc(N)cc1	6.71% (inactive)
CC(NC(CCc1ccccc1)C(=O)O)C(=O)N1C(=O)N(C)CC1C(=O)O (stereo not given)	4.21% (inactive)
Cc1oc(-c2ccccc2)nc1CCC(=O)c1ccc(CC2SC(=O)NC2=O)cc1 (stereo not given)	9.44% (inactive)
CCCC(=O)O[C@]1(C(=O)CC)CC[C@H]2[C@@H]3CCC4=CC(=O)CC[C@]4(C)[C@H]3[C@@H](O)C[C@@]21C	-2.31% (inactive)
COc1c(C)c2c(c(O)c1C/C=C(\C)CCC(=O)OCCN1CCOCC1)C(=O)OC2	-25.1% (inactive)

Compound	activity change, negative = cytotoxic
CC(C)NCCCC1(C(N)=O)c2ccccc2-c2ccccc21	3.74% (inactive)
CCOCCn1c(C2CCN(CCc3ccc(C(C)(C)C(=O)O)cc3)CC2)nc2ccccc21	-6.31% (inactive)
COc1ccc(/C(C)=C/C(=O)O)c(OC)c1	11.7% (inactive)
CCCCN(CCN(CCCC)C(=O)N1CCOCC1)C(=O)N1CCOCC1	-3.12% (inactive)
CCc1cc2cc(OC)c(OC)cc2c(Cc2ccccc2)n1	-4.58% (inactive)
CC(C)C(=O)OCc1cccc(OC(=O)[C@@H]2N3C(=O)[C@@H](NC(=O)Cc4ccccc4)[C@H]3SC2(C)C)c1	-1.33% (inactive)
CO/N=C(/C(=O)N[C@@H]1C(=O)N2C(C(=O)OCOC(=O)C(C)(C)C)=C(C)CS[C@H]12)c1csc(N)n1	-4.04% (inactive)
CCCCOC(=O)CCCCCCCCC(=O)OCCCC	-3.27% (inactive)
CN(C)CCOC(c1ccccc1)c1ccc(Br)cc1 (stereo not given)	-3.63% (inactive)
CCOc1ccccc1OCC1CNCCO1 (stereo not given)	1.23% (inactive)
Cc1sccc1Br	11.6% (inactive)
Fc1ccc(C(c2ccc(F)cc2)N2CCNCC2)cc1	6.95% (inactive)
CC(C)C(C)(C)C(C)(C)C(C)(C)S	8.75% [at 92.7 µM] (inactive)
O=C(O)[C@H](O)[C@@H](O)[C@H](O[C@@H]1O[C@H](CO)[C@H](O)[C@H](O)[C@H]1O)[C@H](O)CO	1.55% (inactive)
Cc1nc(N)nc(N)c1-c1ccc(Cl)c(Cl)c1	-11.2% (inactive)
COC(=O)c1cc(Cl)ccc1NS(=O)(=O)C(F)(F)F	-1.27% (inactive)
Cc1ccc(C(=O)Oc2ccc(C(O)CNC(C)(C)C)cc2OC(=O)c2ccc(C)cc2)cc1 (stereo not given)	-9.47% (inactive)
CN(C(=O)C(Cl)Cl)c1ccc(OC(=O)c2ccco2)cc1	-2.55% (inactive)
CC(C)C(=O)Nc1cccc(C(F)(F)F)c1	4.51% (inactive)
COC(=O)c1cc(S(N)(=O)=O)ccc1OC	4.16% (inactive)
